{"source": "PubChem BioAssay AID463173", "about": "(ICCB-Longwood Screening Facility, Harvard Medical School, 2010)", "note": "The whole screen tested about 52,000 compounds, of which about 4,300 (8.3%) were called active. For the sample, actives were picked, then their nearest neighbours and some compounds at random. Values without a mark were called inactive. Rule as the data show it: active = survival mostly below about 52% (no sharp cut-off); inactive = mostly above about 56%.", "data": [{"tested_on": "DeltatarO mutant", "test": "growth inhibition of S. aureus wild type versus tarO mutant, primary screen, teichoic acid synthesis inhibitors, RN4220, OD600 (AID 463173)", "details": "OD600, 18 h, stronger effect = lower value, screened at 18.75 µg/mL (by protocol)", "values": [{"smiles": "CCOc1ccc(NC(=O)c2cc3cc4cc(OC)ccc4nc3s2)cc1", "survival": "82%"}, {"smiles": "Nc1nc(Nc2ccccc2F)sc1C(=O)c1ccc(Cl)cc1", "survival": "2% (active)"}, {"smiles": "Cc1ccccc1Cn1cnc2ccccc21", "survival": "77%"}, {"smiles": "COc1ccc(-n2c(SCc3nc(-c4ccc(C)cc4)no3)nnc2-c2ccncc2)cc1", "survival": "57%"}, {"smiles": "CCCCN(C)c1nnc(NC(=O)Nc2cccc(C(C)=O)c2)s1", "survival": "93%"}, {"smiles": "Nc1c(C(=O)Nc2ccccc2)sc2nc3c(cc12)CN(Cc1ccccc1)CC3", "survival": "63%"}, {"smiles": "Cc1sc2nc(CN(C(=O)c3cccs3)C3CCCC3)[nH]c(=O)c2c1C", "survival": "80%"}, {"smiles": "O=C(O)c1c2c(nc3ccc(S(=O)(=O)N4CCC(C(=O)NCc5ccc(Cl)cc5)CC4)cc13)CCCC2", "survival": "90%"}, {"smiles": "Cc1ccccc1Cn1c(=O)n(CCC(=O)NCc2ccco2)c(=O)c2sccc21", "survival": "106%"}, {"smiles": "OCC#CCSc1nc2ccccc2s1", "survival": "71%"}, {"smiles": "CNCCCc1cc(C)ccc1O", "survival": "59%"}, {"smiles": "CCN(CC)CCC(=O)c1ccc(OC(C)C)cc1", "survival": "92%"}, {"smiles": "CCc1ccc2nc(N(Cc3cccnc3)C(C)=O)sc2c1", "survival": "91%"}, {"smiles": "O=C(O)c1ccc(-n2c(/C=C\\c3ccc(O)cc3)nc3ccccc3c2=O)cc1", "survival": "58% (active)"}, {"smiles": "Cc1ccc2c(=O)cc(C(=O)Nc3sc4c(c3C(=O)NCC3CCCO3)CCC4)oc2c1", "note": "(centres undefined)", "survival": "71%"}, {"smiles": "COc1ccc(-c2noc(-c3ccc(NC4CCCCC4)c([N+](=O)[O-])c3)n2)cc1OC", "survival": "68%"}, {"smiles": "Cc1ccc(CNC(=O)c2sc3nc4n(c(=O)c3c2C)CCCCC4)cc1", "survival": "53% (active)"}, {"smiles": "Cc1ccc(CNC(=O)C(C)n2c(=O)cc(C(F)(F)F)c3c(C)nn(C)c32)cc1", "note": "(centres undefined)", "survival": "67%"}, {"smiles": "CC(=O)Nc1ccc2nc(NC(=O)c3cc4ccccc4o3)sc2c1", "survival": "102%"}, {"smiles": "CN(C)c1ccc(CNC(=O)c2cnc3sc(N4CCCC4)nn3c2=O)cc1", "survival": "67%"}, {"smiles": "CCc1ccc(NC(=O)Cn2ccn(Cc3ccccc3OC)c(=O)c2=O)cc1", "survival": "46% (active)"}, {"smiles": "O=C(CSc1nc2cc(C(=O)NC3CCCC3)ccc2c(=O)n1CC1CCCO1)c1ccc(F)cc1", "note": "(centres undefined)", "survival": "96%"}, {"smiles": "CCOC(=O)c1c(S(=O)(=O)N2CCCC(C(=O)Nc3cc(C)ccn3)C2)c(C)n(C)c1C", "note": "(centres undefined)", "survival": "83%"}, {"smiles": "CCCc1nc2ccccc2n2c(-c3cccc(C)c3)c3c(=O)n(C)c(=O)n(C)c3c12", "survival": "67%"}, {"smiles": "CCc1ccc(NC(=O)Cn2nc(C(F)(F)F)c3c2CCCC3)cc1", "survival": "94%"}, {"smiles": "Cc1cccc(NC(=O)C(NS(=O)(=O)c2cccc3nsnc23)c2ccccc2)c1C", "note": "(centres undefined)", "survival": "95%"}, {"smiles": "COc1ccc(OC)c(NS(=O)(=O)c2ccc(-c3cc(C)no3)s2)c1", "survival": "88%"}, {"smiles": "Cc1ccccc1-c1nnc(CN2CCN(c3cccc(C)c3C)CC2)o1", "survival": "61%"}, {"smiles": "CCOc1ccc(NC(=O)CSC2=Nc3ccccc3C3=NC(CCC(=O)NCc4cccs4)C(=O)N23)cc1", "note": "(centres undefined)", "survival": "70%"}, {"smiles": "CCCS(=O)(=O)N1CCN(Cc2ccc(OC)c(OCC)c2)CC1", "survival": "97%"}, {"smiles": "COc1ccc(NS(=O)(=O)c2ccc3[nH]c(=O)ccc3c2)cc1OC", "survival": "98%"}, {"smiles": "COc1ccc(-n2nc3c(N4CCC(C(=O)NCc5ccccc5C)CC4)nnc(C)c3c2C)cc1", "survival": "90%"}, {"smiles": "Cn1c(/C(C#N)=C/c2ccc(C(F)(F)F)cc2)nc2ccccc21", "survival": "103%"}, {"smiles": "CCOC(=O)c1cnc(NCc2ccc(OC)cc2OC)c2ccccc12", "survival": "86%"}, {"smiles": "CC1=C(c2cccc(Cl)c2)S(=O)(=O)NC1=NCc1ccccc1C", "survival": "99%"}, {"smiles": "CCCN(CCC)CCNC(=O)C1CCN(c2nc3ccc(CC)cc3s2)CC1", "survival": "43% (active)"}, {"smiles": "CCOC(=O)c1ccc(NC(=O)CCCc2nc(-c3cc(OC)c(OC)c(OC)c3)no2)cc1", "survival": "44% (active)"}, {"smiles": "COc1ccc(-c2nn(-c3cccc(F)c3)c3c2cnc2cc(OC)c(OC)cc23)cc1", "survival": "67%"}, {"smiles": "COc1ccc(-c2nc(SCC(=O)NC(C)CCc3ccccc3)n[nH]2)cc1", "note": "(centres undefined)", "survival": "17% (active)"}, {"smiles": "Cc1cc(C)nc(NC(N)=NC(C)c2ccccc2)n1", "note": "(centres undefined)", "survival": "20% (active)"}, {"smiles": "COc1cccc(NC(=O)C(Cc2ccccc2)N2Cc3ccccc3C2=O)c1", "note": "(centres undefined)", "survival": "66%"}, {"smiles": "CC1CCN(S(=O)(=O)c2cccc(C(=O)N(C)C3(C)CCS(=O)(=O)C3)c2)CC1", "note": "(centres undefined)", "survival": "75%"}, {"smiles": "CC(C)c1ccc(N2C(=O)N(Cc3ccccc3Cl)c3ccccc3S2(=O)=O)cc1", "survival": "86%"}, {"smiles": "Cc1cccc(CCNC(=O)c2ccc(CSCc3cccc(Cl)c3)o2)c1", "survival": "70%"}, {"smiles": "COC(=O)CSc1nc2cc3c(cc2cc1C#N)OCO3", "survival": "97%"}, {"smiles": "CCOC(=O)C1CCN(C(=O)c2ccc(C)c(NC(=O)c3nsc4ccccc34)c2)CC1", "survival": "88%"}, {"smiles": "O=C(Nc1ccc2oc(-c3cccnc3)nc2c1)c1ccc(-c2ccc(Cl)cc2)o1", "survival": "73%"}, {"smiles": "COC(=O)c1cnn2c(C)c(Cc3c(C)cc(C)cc3C)c(C)nc12", "survival": "83%"}, {"smiles": "COc1ccc(N(CC(=O)Nc2cc(OC)cc(OC)c2)S(=O)(=O)c2c(C)noc2C)cc1", "survival": "45% (active)"}, {"smiles": "Cc1ccc(-c2nc3ccccn3c2Nc2ccc3c(c2)OCCO3)s1", "survival": "79%"}, {"smiles": "CCOC(=O)c1ccccc1NC(=O)Cc1c(C(=O)O)c(C)cn1C", "survival": "17% (active)"}, {"smiles": "CCCCN1C(=O)C(O)(c2c(C)[nH]c3ccccc23)c2cc(Br)ccc21", "note": "(centres undefined)", "survival": "27% (active)"}, {"smiles": "CC1=C(c2ccc(C)c(C)c2)S(=O)(=O)N=C1N1CCC(C(=O)NC(C)c2ccccc2)CC1", "note": "(centres undefined)", "survival": "84%"}, {"smiles": "CCOc1ccccc1CNC(=O)C1CCN(c2nnc(C)c3c(C)n(-c4ccc(C)cc4)nc23)CC1", "survival": "68%"}, {"smiles": "CCN(CC)c1ccc(NC(=O)c2sc3ccccc3c2Cl)cc1", "survival": "-2% (active)"}, {"smiles": "COc1ccccc1CNC(=O)C1CCCN(c2nc3ccccc3n3cccc23)C1", "note": "(centres undefined)", "survival": "53%"}, {"smiles": "Cc1ccc(CNC(=O)c2nc(-c3ccc(Cl)cc3)n3c2CCCCC3)cc1", "survival": "89%"}, {"smiles": "COc1ccc(OC)c(NC(=O)CCCc2nnc3n(C(C)C)c(=O)c4sccc4n23)c1", "survival": "74%"}, {"smiles": "Cc1[nH]c2ccccc2c1C1N2CC3(C)CN1CC(C)(C2)C3=O", "note": "(centres undefined)", "survival": "77%"}, {"smiles": "COc1cccc(NC(=O)CSc2nnc(COc3ccc(Cl)cc3)o2)c1", "survival": "57% (active)"}, {"smiles": "CC1CCCN(Cc2c(O)ccc3c(=O)c(Oc4ccccc4Cl)c(C(F)(F)F)oc23)C1", "note": "(centres undefined)", "survival": "88%"}, {"smiles": "Cc1ccc(C)c(CN2C(=O)c3ccccc3Sc3ccc(C(=O)NCCCOC(C)C)cc32)c1", "survival": "89%"}, {"smiles": "CCc1ccc(-c2cn3c(n2)sc2cc(C(=O)NC4CCCCCC4)ccc23)cc1", "survival": "79%"}, {"smiles": "COC(=O)c1ccccc1NC(=O)Cn1nnc2sc(-c3ccccc3)cc2c1=O", "survival": "52%"}, {"smiles": "COc1ccccc1Cn1cc(C(=O)c2ccc(Cl)cc2)c(=O)c2cc3c(cc21)OCCO3", "survival": "83%"}, {"smiles": "CCCCCCC1CC=C(C(=O)O)CC1", "note": "(centres undefined)", "survival": "76%"}, {"smiles": "CCCNC(=O)c1ccc2c(c1)nc(C)n2-c1cccc(C)c1", "survival": "83%"}, {"smiles": "COc1ccc(S(=O)(=O)Nc2cc3c(cc2NCc2ccccc2)n(C)c(=O)n3C)cc1", "survival": "69%"}, {"smiles": "O=C(c1cc(-c2ccc(Br)cc2)n[nH]1)N1CCN(S(=O)(=O)c2ccc(Br)cc2)CC1", "survival": "79%"}, {"smiles": "CCc1ccc(NC(=O)c2sc3nc(C)cc(C)c3c2NC(=O)c2ccccc2OC)cc1", "survival": "69%"}, {"smiles": "COc1ccc(NC(=O)c2ccc3c(SCC(=O)O)c4c(nc3c2)CCCC4)c(OC)c1", "survival": "55%"}, {"smiles": "CCOC(=O)c1c(NC(=O)C2c3ccccc3Oc3ccccc32)sc(C)c1CC", "survival": "24% (active)"}, {"smiles": "CC(=O)c1ccc(NC(=O)Cn2c(=O)nc(-c3ccccc3)c3cc(Cl)ccc32)cc1", "survival": "115%"}, {"smiles": "COc1cc(OC)cc(C(=O)Nc2ccccc2-c2nc3ccccc3s2)c1", "survival": "17% (active)"}, {"smiles": "NC(=O)CSc1nnnn1C1CCCCC1", "survival": "71%"}, {"smiles": "CC(=O)Nc1ccc(C(=O)CSc2nnc3scc(-c4ccccc4)n23)cc1", "survival": "89%"}, {"smiles": "O=C(CSc1nnc(CNC(=O)c2c(F)cccc2Cl)o1)Nc1cccc(F)c1", "survival": "82%"}, {"smiles": "COc1ccccc1NC(=O)C1=C(C)NC(=S)NC1C", "note": "(centres undefined)", "survival": "86%"}, {"smiles": "CCOC(=O)c1ccccc1NC(=O)CSc1ccc(-c2sc(C)nc2C)nn1", "survival": "91%"}, {"smiles": "Cc1ccc(CCNC(=O)c2ccc3c(c2)N(Cc2ccccc2F)C(=O)c2ccccc2S3=O)cc1", "note": "(centres undefined)", "survival": "69%"}, {"smiles": "COc1ccc(Br)cc1CNC(=O)CCCn1c(=O)c2cccn2c2cccnc21", "survival": "106%"}, {"smiles": "CC(C)CCOc1ccc(Cn2c(=O)oc3ccccc32)cc1", "survival": "127%"}, {"smiles": "CN1CCN(C(=O)c2cnn(-c3ccc(F)cc3F)c2C2CCN(C(=O)OC(C)(C)C)CC2)CC1", "survival": "80%"}, {"smiles": "O=C1c2ccccc2C(=O)N1c1ncn[nH]1", "survival": "94%"}, {"smiles": "CCOC(=O)c1scc(-c2ccccc2)c1S(=O)(=O)Nc1ccc(N(C)C)cc1", "survival": "86%"}, {"smiles": "COC(=O)c1ccc(-n2c(CCC(=O)O)ccc2-c2ccc(C)cc2)cc1", "survival": "49%"}, {"smiles": "COc1cc(C2C(C(=O)Nc3ccc(C)cc3C)=C(C)Nc3nc(SCc4ccccc4)nn32)cc(OC)c1OC", "note": "(centres undefined)", "survival": "64%"}, {"smiles": "CC(C)c1ccc(NC(=O)CSC2=Nc3ccccc3C3=NC(CC(=O)NCCc4ccccc4)C(=O)N23)cc1", "note": "(centres undefined)", "survival": "72%"}, {"smiles": "CCOC(=O)COc1cc(C)c(Cl)cc1C(=O)c1ccn2nc(-c3ccc(OC)cc3)cc2n1", "survival": "92%"}]}]}
